These results are taken from ChEMBL document CHEMBL1961873, “Compounds: GSK PKIS; Assays: Nanosyn kinase panel” (2012).

For experiment [1], the target named is T1, Serine/threonine-protein kinase Nek9 (Homo sapiens) (UniProt Q8TD19).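 Further: each value is a mean percent inhibition of NEK9.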
T1 sequence (whole entry): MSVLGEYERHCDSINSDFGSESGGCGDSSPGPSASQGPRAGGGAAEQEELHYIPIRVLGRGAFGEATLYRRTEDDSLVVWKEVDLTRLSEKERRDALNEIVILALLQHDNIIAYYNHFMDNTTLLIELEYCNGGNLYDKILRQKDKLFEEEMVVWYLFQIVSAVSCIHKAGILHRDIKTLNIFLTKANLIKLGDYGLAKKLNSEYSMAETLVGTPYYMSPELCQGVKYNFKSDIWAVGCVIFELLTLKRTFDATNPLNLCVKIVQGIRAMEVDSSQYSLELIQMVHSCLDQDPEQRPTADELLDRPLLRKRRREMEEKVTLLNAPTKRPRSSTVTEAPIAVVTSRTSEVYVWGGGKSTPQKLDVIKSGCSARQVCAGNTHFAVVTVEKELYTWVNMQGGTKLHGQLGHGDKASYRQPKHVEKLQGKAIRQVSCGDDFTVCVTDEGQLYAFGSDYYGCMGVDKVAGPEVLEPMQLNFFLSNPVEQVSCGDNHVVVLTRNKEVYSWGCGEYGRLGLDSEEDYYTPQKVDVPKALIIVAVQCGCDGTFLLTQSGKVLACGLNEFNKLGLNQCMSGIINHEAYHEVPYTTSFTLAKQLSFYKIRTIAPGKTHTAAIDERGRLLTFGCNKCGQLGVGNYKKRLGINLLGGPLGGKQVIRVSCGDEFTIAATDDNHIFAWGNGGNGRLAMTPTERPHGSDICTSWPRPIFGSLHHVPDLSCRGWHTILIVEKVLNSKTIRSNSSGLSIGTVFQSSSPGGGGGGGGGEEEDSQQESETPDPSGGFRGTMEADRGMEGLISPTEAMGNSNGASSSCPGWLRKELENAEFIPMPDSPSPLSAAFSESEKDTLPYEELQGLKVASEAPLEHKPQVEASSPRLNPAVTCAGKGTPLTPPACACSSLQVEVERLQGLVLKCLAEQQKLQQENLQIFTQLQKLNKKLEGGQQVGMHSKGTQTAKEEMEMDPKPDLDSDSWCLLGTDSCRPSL
The settings on record: at 1 µM.

Experiment [2] deals with Serine/threonine-protein kinase PLK1 (Homo sapiens) (UniProt P53350). The settings on record: at 0.1 µM.
Experiment [3] has the same target. The settings on record: at 1 µM.
Experiment [4] has as its target T2, Dual specificity protein kinase TTK (Homo sapiens) (UniProt P33981).
T2 sequence (whole entry): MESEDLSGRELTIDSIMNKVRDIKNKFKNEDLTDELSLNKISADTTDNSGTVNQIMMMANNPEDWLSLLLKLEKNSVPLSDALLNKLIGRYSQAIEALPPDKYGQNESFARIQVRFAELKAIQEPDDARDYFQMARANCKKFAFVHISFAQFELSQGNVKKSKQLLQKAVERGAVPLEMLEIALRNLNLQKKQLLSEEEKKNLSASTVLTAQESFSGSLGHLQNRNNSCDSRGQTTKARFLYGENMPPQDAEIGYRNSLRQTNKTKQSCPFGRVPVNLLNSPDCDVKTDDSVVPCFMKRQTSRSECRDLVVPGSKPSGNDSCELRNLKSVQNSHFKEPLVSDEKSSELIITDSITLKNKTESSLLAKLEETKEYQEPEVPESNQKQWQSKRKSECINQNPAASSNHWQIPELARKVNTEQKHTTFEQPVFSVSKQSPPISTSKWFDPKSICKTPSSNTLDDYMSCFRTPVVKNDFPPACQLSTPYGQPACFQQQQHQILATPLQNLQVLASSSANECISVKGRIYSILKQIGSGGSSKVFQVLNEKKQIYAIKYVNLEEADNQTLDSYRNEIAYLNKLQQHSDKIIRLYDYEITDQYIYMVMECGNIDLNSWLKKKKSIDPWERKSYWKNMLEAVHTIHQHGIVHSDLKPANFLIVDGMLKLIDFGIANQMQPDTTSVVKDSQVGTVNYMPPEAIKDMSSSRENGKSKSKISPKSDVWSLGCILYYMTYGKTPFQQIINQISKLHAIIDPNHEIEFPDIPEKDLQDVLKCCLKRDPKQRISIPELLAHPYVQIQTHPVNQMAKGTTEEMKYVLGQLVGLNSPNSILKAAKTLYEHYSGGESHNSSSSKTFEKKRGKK
The settings on record: at 0.1 µM.

Experiment [5] deals with T3, Receptor-type tyrosine-protein kinase FLT3 (Homo sapiens), P36888 [D835Y].
T3 sequence (whole entry): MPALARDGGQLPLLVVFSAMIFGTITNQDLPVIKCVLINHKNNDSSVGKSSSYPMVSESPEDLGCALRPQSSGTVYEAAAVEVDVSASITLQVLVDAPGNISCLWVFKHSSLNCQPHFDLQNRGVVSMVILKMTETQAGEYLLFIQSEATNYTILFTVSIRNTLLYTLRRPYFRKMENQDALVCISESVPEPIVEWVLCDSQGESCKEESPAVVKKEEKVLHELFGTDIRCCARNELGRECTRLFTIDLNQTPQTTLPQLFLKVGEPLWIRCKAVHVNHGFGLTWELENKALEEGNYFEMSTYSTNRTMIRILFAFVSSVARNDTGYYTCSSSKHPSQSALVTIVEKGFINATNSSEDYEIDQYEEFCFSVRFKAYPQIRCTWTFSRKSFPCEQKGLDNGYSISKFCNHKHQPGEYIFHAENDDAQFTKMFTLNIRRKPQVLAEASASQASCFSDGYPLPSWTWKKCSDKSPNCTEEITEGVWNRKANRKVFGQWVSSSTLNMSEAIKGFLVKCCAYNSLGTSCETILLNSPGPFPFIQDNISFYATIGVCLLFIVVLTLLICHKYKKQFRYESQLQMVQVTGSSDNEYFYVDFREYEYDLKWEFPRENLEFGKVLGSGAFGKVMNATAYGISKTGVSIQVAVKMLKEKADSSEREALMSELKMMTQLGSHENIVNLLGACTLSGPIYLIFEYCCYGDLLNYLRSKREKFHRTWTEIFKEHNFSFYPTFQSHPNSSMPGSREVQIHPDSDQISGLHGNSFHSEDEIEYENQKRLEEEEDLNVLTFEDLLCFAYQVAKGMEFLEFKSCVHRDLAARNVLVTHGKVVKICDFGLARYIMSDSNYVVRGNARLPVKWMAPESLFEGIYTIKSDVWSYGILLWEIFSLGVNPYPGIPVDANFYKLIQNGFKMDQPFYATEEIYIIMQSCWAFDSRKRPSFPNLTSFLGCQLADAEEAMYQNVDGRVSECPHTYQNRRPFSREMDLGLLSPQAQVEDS
As to conditions: at 1 µM.

Experiment [6] addresses Vascular endothelial growth factor receptor 3 (Homo sapiens) (UniProt P35916). As to conditions: at 0.1 µM.
For experiment [7] the target is unchanged. As to conditions: at 1 µM.
Experiment [8] has as its target Macrophage colony-stimulating factor 1 receptor (Homo sapiens) (UniProt P07333). The settings on record: at 0.1 µM.
For experiment [9] the target is unchanged. As to conditions: at 1 µM.
For experiment [10], the target named is Tyrosine-protein kinase Fyn (Homo sapiens) (UniProt P06241). The settings on record: at 0.1 µM.
Tyrosine-protein kinase Fyn (Homo sapiens), sequence (P06241 2-537 limits assumed): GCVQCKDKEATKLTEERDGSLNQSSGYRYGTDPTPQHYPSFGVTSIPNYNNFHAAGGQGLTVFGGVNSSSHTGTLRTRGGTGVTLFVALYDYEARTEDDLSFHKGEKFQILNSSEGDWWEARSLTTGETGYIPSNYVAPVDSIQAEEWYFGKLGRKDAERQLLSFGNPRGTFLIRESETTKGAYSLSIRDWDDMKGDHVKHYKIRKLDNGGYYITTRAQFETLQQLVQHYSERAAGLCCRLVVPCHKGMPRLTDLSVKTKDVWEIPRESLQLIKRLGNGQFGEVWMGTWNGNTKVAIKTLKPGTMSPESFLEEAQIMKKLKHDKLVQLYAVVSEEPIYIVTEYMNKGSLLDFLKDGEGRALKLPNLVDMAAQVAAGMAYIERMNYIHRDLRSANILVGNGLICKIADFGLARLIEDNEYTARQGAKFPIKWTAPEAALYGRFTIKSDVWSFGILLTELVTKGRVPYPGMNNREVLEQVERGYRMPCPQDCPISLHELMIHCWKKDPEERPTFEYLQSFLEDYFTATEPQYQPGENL
Experiment [11] shares this target. The settings on record: at 1 µM.
For experiment [12], the target named is Tyrosine-protein kinase HCK (Homo sapiens) (UniProt P08631). As to conditions: at 0.1 µM.
Tyrosine-protein kinase HCK (Homo sapiens), sequence (P08631 2-526 limits assumed): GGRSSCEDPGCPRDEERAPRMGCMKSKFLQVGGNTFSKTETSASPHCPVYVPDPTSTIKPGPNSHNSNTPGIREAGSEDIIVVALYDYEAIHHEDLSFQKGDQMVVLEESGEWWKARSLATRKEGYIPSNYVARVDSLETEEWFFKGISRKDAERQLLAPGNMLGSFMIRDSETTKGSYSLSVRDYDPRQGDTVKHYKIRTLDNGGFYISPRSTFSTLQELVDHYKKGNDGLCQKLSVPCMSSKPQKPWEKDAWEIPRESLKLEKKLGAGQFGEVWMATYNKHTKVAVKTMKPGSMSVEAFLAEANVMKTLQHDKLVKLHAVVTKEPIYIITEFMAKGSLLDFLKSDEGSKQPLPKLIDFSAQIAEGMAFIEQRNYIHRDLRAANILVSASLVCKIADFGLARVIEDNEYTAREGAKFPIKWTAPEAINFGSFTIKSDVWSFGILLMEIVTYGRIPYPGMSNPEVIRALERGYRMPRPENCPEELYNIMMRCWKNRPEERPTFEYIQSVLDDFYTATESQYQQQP
The target is the same in experiment [13]. The settings on record: at 1 µM.
Experiment [14] deals with Insulin-like growth factor 1 receptor (Homo sapiens) (UniProt P08069). As to conditions: at 0.1 µM.
Experiment [15] has the same target. The settings on record: at 1 µM.
For experiment [16], the target named is Insulin receptor (Homo sapiens) (UniProt P06213). The settings on record: at 0.1 µM.
Insulin receptor (Homo sapiens), sequence (P06213 28-758 limits assumed): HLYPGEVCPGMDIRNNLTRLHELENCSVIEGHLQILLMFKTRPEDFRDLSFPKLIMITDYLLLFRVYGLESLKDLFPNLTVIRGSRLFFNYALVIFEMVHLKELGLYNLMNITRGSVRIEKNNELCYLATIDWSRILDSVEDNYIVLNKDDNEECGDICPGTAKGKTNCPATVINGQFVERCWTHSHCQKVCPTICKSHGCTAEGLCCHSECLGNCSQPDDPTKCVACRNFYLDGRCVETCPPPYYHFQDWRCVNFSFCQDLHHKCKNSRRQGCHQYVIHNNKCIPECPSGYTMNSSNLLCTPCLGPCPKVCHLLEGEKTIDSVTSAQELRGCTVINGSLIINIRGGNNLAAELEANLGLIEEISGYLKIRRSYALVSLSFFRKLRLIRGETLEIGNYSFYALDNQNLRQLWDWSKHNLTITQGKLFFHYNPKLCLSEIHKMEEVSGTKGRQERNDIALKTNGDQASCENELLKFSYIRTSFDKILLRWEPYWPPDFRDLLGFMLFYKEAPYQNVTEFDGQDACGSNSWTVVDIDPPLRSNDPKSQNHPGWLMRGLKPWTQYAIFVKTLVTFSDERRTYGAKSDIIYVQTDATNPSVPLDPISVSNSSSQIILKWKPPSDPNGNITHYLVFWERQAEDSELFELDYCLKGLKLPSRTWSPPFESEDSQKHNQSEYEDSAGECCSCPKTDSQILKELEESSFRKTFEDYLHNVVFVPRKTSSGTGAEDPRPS
Insulin receptor (Homo sapiens), sequence (P06213 763-1382 limits assumed): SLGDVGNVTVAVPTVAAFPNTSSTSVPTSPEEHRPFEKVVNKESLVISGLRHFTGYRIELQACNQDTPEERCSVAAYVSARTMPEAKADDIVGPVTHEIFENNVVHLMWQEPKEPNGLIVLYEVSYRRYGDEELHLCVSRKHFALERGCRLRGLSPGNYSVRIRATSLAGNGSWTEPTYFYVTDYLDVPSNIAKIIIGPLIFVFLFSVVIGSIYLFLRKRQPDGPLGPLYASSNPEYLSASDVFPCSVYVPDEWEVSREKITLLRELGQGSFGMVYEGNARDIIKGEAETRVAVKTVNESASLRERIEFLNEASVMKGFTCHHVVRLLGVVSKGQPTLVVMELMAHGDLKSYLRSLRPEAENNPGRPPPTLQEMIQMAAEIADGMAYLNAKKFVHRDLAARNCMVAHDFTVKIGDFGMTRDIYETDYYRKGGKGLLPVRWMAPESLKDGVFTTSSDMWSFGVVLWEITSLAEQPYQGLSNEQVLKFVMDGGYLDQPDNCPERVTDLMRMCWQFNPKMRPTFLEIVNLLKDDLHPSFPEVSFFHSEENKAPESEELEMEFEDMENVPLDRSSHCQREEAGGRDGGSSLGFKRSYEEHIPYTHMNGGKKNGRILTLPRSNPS
Experiment [17] shares this target. The settings on record: at 1 µM.
Experiment [18] has as its target Insulin receptor-related protein (Homo sapiens) (UniProt P14616). The settings on record: at 0.1 µM.
The target is the same in experiment [19]. The settings on record: at 1 µM.
Experiment [20] has as its target T4, Tyrosine-protein kinase ITK/TSK (Homo sapiens) (UniProt Q08881).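 Further: mean percent inhibition of ITK from the GSK PKIS screen.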
T4 sequence (whole entry): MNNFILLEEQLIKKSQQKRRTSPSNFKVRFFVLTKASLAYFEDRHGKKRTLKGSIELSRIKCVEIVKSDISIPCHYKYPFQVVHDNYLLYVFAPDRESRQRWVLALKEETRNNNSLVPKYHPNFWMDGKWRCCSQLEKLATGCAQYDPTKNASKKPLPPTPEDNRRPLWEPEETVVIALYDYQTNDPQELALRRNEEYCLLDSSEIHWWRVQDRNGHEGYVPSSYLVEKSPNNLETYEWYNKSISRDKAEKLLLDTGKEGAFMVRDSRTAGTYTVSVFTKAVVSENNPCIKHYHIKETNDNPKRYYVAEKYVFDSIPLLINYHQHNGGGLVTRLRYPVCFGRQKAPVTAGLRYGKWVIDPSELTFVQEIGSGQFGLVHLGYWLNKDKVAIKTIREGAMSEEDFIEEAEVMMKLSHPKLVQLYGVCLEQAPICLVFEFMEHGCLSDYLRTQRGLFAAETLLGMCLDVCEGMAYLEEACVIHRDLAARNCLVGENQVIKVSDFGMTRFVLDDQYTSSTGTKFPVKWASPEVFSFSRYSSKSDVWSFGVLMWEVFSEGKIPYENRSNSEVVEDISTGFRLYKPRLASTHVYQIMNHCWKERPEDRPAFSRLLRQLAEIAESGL
The settings on record: at 0.1 µM.

Values joined by “and” are separate entries in the source; they are usually repeats but may differ in a detail not shown here. Identical values can stand only once.

Vascular endothelial growth factor receptor 3 (Homo sapiens), sequence (P35916 whole entry): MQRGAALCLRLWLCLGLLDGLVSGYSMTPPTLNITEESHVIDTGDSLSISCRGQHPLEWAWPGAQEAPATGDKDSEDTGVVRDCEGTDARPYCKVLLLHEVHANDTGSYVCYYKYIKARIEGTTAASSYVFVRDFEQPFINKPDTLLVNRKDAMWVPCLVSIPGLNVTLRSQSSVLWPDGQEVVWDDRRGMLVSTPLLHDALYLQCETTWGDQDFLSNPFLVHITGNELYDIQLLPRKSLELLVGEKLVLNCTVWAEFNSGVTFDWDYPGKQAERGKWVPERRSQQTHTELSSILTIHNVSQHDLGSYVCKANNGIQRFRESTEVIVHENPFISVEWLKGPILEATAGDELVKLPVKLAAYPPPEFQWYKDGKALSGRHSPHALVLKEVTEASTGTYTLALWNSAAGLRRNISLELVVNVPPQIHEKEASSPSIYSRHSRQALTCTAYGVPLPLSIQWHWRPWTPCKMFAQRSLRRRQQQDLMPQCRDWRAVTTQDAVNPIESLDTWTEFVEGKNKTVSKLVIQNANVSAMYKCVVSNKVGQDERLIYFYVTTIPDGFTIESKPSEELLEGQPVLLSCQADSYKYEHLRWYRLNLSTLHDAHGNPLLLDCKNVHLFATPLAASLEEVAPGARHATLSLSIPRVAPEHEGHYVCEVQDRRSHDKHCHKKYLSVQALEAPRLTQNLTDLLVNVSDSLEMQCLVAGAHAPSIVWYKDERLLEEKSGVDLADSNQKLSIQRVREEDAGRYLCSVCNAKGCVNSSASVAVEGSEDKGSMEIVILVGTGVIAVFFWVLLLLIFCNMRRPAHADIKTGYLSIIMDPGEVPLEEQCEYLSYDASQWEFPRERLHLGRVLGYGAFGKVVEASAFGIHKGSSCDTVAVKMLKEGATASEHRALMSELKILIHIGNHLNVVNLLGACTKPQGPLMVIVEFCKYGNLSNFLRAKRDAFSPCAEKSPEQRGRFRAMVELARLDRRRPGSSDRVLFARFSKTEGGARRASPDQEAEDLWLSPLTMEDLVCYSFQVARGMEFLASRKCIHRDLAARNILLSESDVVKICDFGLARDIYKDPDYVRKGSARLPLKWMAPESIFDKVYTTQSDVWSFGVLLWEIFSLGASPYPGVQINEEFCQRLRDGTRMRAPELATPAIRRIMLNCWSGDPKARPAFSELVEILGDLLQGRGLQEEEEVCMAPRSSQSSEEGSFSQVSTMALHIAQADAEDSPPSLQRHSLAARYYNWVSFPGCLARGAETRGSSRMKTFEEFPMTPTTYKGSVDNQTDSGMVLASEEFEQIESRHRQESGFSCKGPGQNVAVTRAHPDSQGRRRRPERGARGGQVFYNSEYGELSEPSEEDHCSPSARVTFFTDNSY
Insulin receptor-related protein (Homo sapiens), sequence (P14616 27-742 limits assumed): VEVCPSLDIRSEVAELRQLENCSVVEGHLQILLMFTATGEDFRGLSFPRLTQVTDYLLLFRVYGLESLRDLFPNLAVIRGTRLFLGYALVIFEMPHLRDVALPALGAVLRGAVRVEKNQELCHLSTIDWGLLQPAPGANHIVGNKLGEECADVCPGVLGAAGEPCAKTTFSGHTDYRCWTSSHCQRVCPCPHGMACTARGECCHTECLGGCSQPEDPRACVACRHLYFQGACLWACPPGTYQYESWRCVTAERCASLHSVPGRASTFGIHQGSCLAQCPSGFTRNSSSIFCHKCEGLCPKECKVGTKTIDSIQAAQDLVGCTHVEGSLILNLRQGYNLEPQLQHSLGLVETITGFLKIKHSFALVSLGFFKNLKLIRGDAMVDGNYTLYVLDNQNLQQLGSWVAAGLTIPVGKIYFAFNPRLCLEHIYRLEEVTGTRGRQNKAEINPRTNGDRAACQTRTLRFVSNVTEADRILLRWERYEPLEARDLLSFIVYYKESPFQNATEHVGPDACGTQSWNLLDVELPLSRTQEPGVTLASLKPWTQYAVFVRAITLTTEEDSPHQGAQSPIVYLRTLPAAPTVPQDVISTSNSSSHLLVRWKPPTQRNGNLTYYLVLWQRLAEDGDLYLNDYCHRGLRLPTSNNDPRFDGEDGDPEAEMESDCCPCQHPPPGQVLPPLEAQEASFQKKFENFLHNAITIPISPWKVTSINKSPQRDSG
Insulin receptor-related protein (Homo sapiens), sequence (P14616 747-1297 limits assumed): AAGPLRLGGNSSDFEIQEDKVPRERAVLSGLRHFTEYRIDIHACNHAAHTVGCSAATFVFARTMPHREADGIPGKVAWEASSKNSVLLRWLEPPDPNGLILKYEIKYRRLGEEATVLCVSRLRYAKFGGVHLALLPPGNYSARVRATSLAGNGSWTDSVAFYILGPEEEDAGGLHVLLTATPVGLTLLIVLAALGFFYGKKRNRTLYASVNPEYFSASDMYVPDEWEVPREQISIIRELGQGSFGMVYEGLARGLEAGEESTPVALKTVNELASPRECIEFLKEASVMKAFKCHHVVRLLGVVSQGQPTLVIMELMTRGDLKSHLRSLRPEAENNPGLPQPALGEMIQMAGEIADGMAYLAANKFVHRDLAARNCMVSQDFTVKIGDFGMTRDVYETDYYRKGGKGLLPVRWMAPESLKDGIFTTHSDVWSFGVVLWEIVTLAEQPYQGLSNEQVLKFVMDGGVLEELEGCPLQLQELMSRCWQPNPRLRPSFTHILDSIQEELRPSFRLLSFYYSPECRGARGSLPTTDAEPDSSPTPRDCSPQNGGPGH

With `CS(=O)(=O)CCNCc1ccc(-c2ccc3ncnc(Nc4ccc(OCc5ccccc5)cc4)c3c2)o1`, the inhibition in experiment [1] was 15.5%; in experiment [2] it was 3.64%; in experiment [3], 3.52%; in [4], 5.7%; in experiment [5] it was -0.67%; in experiment [6], -0.25%. Besides, the inhibition in [7] came to 4.64%; in [8], 1.81%; in experiment [9], 6.19%; in experiment [10], 1.87%; in [11] it was 14.9%; in experiment [12] it was 7.13%. Besides, the inhibition is 14.3% in [13]; 1.22% in [14]; 2.03% in experiment [15]; -0.92% in experiment [16]; 2.86% in experiment [17]; 1.91% in [18]. In addition, the figures for the inhibition in [19] and in experiment [20] were 2.07% and 0.71%, respectively.

As to `Nc1ncnc2occ(-c3ccc(NC(=O)Nc4cc(C(F)(F)F)ccc4F)cc3)c12`, the inhibition is 4.68% and 3.35% in experiment [1]; 2.14% and -0.72% in experiment [2]; 1.27% and 0.12% in experiment [3]; 1.69% and 5.46% in experiment [4]; 35.4% and 26.1% in experiment [5]; 44.8% and 23.6% in experiment [6]. Besides, the inhibition in experiment [7] was 97.2% and 75.5%; in [8] it was 91.2% and 83.5%; in experiment [9], 96.1% and 81.2%; in experiment [10], 2.34% and 3.05%; in [11] it was 24.3% and 15.7%; in experiment [12], 9.61% and 2.25%. The inhibition is 46.5% and 31.6% in experiment [13]; 11.3% and 1.32% in experiment [14]; 10.7% and 0.73% in experiment [15]; 2.86% and 1.65% in experiment [16]; 13.2% and 8.78% in experiment [17]; 1.56% and -3.07% in [18]. The inhibition in experiment [19] was 1.62% and -3%; in [20], 2.22% and -1.63%.

On to `Fc1cccc(COc2ccc(Nc3ncncc3C#Cc3ccccc3)cc2Cl)c1`, for which the inhibition is 8.71% in [1]; 3.37% in experiment [2]; 3.17% in experiment [3]; 7.47% in experiment [4]; -0.95% in experiment [5]; 4.04% in experiment [6]. Besides, the inhibition was 0.69% in experiment [7]; 3.32% in experiment [8]; 4.86% in experiment [9]; 1.15% in experiment [10]; 2.9% in experiment [11]; 5.09% in [12]. The inhibition in experiment [13] was 7.44%; in [14], 3.73%; in experiment [15] it was 3.91%; in experiment [16] it was 2.77%; in experiment [17], 4.63%; in experiment [18], 0.84%. Moreover, the inhibition was determined as 3.29% in [19] and 1.58% in experiment [20].
